In PubChem BioAssay (Tox21):
Inconclusive results are not listed. A call without a number means that no potency is given here. Activity calls are given as the source filed them. Calls follow the shape of the dose curve; as a rule, active = well fitted curve in the direction sought with a large enough effect in the repeat runs; inconclusive = weak or mixed curves; inactive = no such curve, though single readings can be large; an effect the other way counts as inactive or inconclusive.

Each molecule was assayed against Cytochrome P450 2D6 (Homo sapiens) (UniProt P10635) (assay: Cytochrome P450 Family 2 Subfamily D Member 6 (CYP2D6) small molecule antagonists: luciferase reporter qHTS assay (AID 1671196; also: nearly all actives have a fitted effect of over 50% in size)). Conditions: P450-Glo CYP2D6 enzyme assay, luciferin luminescence, 1 h; series mostly up to 115 µM.
Cytochrome P450 2D6 (Homo sapiens), sequence (P10635 whole entry, looked up): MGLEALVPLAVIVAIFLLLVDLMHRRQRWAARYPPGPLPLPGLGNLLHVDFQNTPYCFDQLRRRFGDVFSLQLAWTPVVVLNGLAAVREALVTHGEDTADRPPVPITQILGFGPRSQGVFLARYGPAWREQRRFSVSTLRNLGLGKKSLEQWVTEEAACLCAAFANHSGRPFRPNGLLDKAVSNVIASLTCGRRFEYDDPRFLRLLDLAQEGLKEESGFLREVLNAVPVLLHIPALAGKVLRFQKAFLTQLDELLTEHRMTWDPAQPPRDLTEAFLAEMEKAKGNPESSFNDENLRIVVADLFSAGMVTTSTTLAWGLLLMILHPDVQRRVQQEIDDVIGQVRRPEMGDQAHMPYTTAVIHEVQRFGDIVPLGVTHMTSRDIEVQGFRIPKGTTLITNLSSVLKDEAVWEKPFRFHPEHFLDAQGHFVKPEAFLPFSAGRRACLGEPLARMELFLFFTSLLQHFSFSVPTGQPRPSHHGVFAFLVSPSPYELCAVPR
Outline: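 Enzyme and proluciferin substrate were first combined with test chemical for 10 min at room temperature. Adding NADPH regeneration solution started a 1 h reaction, stopped with luciferin detection reagent and read by luminescence 20 min later.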
Potency is read from the fitted curve at half-maximal effect.

| SMILES | Potency |
| --- | --- |
| CCC1COC(=O)O1 (stereo not given) | inactive |
| Cc1nc2n(c(=O)c1CCN1CCC(C(=O)c3ccc(F)cc3)CC1)CCS2 | 0.49 µM (active) |
| C/C=C(\C)C(=O)OCC/C=C\CC | inactive |
| CCC(O)C(C)(C)C (stereo not given) | inactive |
| O=P(O)(O)OCC(O)CO (stereo not given) | inactive |
| CCC(C)N (stereo not given) | inactive |
| CC(=O)/C=C/c1ccco1 | inactive |
| C[C@H](CCC(=O)O)[C@H]1CC[C@H]2[C@@H]3[C@H](O)C[C@@H]4C[C@H](O)CC[C@]4(C)[C@H]3C[C@H](O)[C@]12C | inactive |

What follows are molecules tested against Cytochrome P450 2C19 (Homo sapiens) (UniProt P33261) (assay: Cytochrome P450 Family 2 Subfamily C Member 19 (CYP2C19) small molecule antagonists: luciferase reporter qHTS assay (AID 1671197; also: nearly all actives have a fitted effect of over 65% in size)). Conditions: P450-Glo CYP2C19 enzyme, luciferin luminescence, 1 h; series mostly up to 115 µM.
Cytochrome P450 2C19 (Homo sapiens), sequence (P33261 whole entry, looked up): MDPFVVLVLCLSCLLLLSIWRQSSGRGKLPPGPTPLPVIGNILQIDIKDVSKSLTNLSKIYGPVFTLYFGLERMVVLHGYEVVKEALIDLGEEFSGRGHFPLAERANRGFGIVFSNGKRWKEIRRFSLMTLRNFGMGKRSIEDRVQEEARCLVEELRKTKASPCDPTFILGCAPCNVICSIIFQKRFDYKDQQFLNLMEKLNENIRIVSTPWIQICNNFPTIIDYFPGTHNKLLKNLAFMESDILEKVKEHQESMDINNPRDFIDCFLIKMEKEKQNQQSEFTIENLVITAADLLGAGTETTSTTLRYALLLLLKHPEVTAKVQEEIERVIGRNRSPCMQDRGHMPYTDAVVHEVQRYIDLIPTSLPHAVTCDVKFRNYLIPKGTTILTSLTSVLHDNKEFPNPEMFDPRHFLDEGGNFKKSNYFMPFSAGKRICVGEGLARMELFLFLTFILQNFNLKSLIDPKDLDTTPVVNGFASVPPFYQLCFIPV
Outline: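 Quantitative high-throughput screen of the Tox21 library using CYP2C19 with proluciferin substrate. Reaction: NADPH regeneration, 37C, 1 h, after 10 min compound preincubation at room temperature. Readout: luminescence.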

| SMILES | Potency |
| --- | --- |
| CC(C)(c1ccc(Oc2ccc3c(c2)C(=O)OC3=O)cc1)c1ccc(Oc2ccc3c(c2)C(=O)OC3=O)cc1 | inactive |
| Cc1ccccc1C | 81.7 µM (active) |
| CC(C)c1ccccc1O | inactive |
| CC(C)(C)c1ccc(C=O)cc1 | inactive |
| CCN(CCO)c1cccc(C)c1 | 35.6 µM (active) |
| CCCCC[Si](OCC)(OCC)OCC | 25.2 µM (active) |
| C=CC(C)(O)CC/C=C(\C)CC (stereo not given) | 40 µM (active) |
| CCCCC(C)C(=O)O (stereo not given) | 39.9 µM (active) |
| CC(C)CCCC(C)CC=O (stereo not given) | 79.6 µM (active) |
| CC(C)C(=O)c1ccccc1 | inactive |
| COCCOCCOCCOC | inactive |
| CCC(=O)c1ccc(O)cc1 | inactive |
| O=C(c1ccc2c(c1)C(=O)OC2=O)c1ccc2c(c1)C(=O)OC2=O | inactive |
| CCCCC(CC)COC(=O)c1ccccc1 (stereo not given) | inactive |
| CC(C)=CC(C)(C)C | inactive |
| O=CN1CCOCC1 | inactive |
| CNC(=O)C(c1ccccc1)c1ccccc1 | 20 µM (active) |
| Cc1cccc(C(=O)O)c1[N+](=O)[O-] | inactive |
| C=C[C@@H](C)CCC=C(C)C | inactive |
| O=S(=O)(O)CCO | inactive |
| O=C(O)c1c(Cl)ccc(Cl)c1Cl | inactive |
| C=C(C)C(=O)OC1CC(C)CC(C)(C)C1 (stereo not given) | inactive |
| CCC1COC(=O)O1 (stereo not given) | inactive |
| Cc1nc2n(c(=O)c1CCN1CCC(C(=O)c3ccc(F)cc3)CC1)CCS2 | inactive |
| C/C=C(\C)C(=O)OCC/C=C\CC | inactive |
| CCC(O)C(C)(C)C (stereo not given) | inactive |
| CCC(C)N (stereo not given) | inactive |
| CC(=O)/C=C/c1ccco1 | inactive |

The molecules below were run against Cytochrome P450 2C9 (Homo sapiens) (UniProt P11712) (assay: Cytochrome P450 Family 2 Subfamily C Member 9 (CYP2C9) small molecule antagonists: luciferase reporter qHTS assay (AID 1671198; also: nearly all actives have a fitted effect of over 50% in size)). Conditions: P450-Glo CYP2C9 enzyme assay, luciferin luminescence; series mostly up to 115 µM.
Cytochrome P450 2C9 (Homo sapiens), sequence (P11712 whole entry, looked up): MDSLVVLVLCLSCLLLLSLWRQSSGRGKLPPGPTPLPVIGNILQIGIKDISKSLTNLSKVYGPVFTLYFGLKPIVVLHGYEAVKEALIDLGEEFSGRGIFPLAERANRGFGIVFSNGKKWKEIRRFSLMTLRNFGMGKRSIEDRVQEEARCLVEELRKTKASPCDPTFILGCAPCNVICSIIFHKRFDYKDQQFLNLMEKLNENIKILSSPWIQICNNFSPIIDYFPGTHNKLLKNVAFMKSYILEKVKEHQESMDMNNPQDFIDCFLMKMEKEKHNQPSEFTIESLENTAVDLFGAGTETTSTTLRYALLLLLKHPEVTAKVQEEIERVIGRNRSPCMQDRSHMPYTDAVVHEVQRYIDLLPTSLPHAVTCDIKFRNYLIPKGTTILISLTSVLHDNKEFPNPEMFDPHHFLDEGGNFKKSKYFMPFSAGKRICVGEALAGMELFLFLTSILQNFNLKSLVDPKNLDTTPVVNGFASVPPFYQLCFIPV
Outline: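 P450-Glo proluciferin substrate with CYP2C9 enzyme; 10 min RT preincubation, then NADPH regeneration 1 h at 37C; luciferin detection reagent 20 min RT, luminescence in relative luminescence units.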

| SMILES | Potency |
| --- | --- |
| CC(C)(c1ccc(Oc2ccc3c(c2)C(=O)OC3=O)cc1)c1ccc(Oc2ccc3c(c2)C(=O)OC3=O)cc1 | inactive |
| CNC(=O)NC | inactive |
| Nc1ccnc(=O)[nH]1 | inactive |
| Cc1ccccc1C | inactive |
| CC(C)(C)c1ccc(C=O)cc1 | inactive |
| CCCCC[Si](OCC)(OCC)OCC | 31.7 µM (active) |
| C[N+](C)(C)CC(O)CCl (stereo not given) | inactive |
| Cc1ccccc1OCC1CO1 (stereo not given) | inactive |
| CC(C)C(=O)c1ccccc1 | inactive |
| CCC(=O)c1ccc(O)cc1 | inactive |
| O=C(c1ccc2c(c1)C(=O)OC2=O)c1ccc2c(c1)C(=O)OC2=O | inactive |
| CCCOC(=O)CCCCC(=O)OCCC | 20 µM (active) |
| CC(C)=CC(C)(C)C | inactive |
| CN(C)CCOCCN(C)CCO | inactive |
| O=CN1CCOCC1 | inactive |
| CCCC(C)CC (stereo not given) | inactive |
| C=C[C@@H](C)CCC=C(C)C | inactive |
| O=S(=O)(O)CCO | inactive |
| CCOC(=O)OCC/C(SC(=O)OCC)=C(\C)N(C=O)Cc1cnc(C)nc1N | inactive |
| C=C(C)C(=O)OC1CC(C)CC(C)(C)C1 (stereo not given) | inactive |
| CCC1COC(=O)O1 (stereo not given) | inactive |
| C/C=C(\C)C(=O)OCC/C=C\CC | inactive |
| CCC(O)C(C)(C)C (stereo not given) | inactive |
| O=P(O)(O)OCC(O)CO (stereo not given) | inactive |
| CCC(C)N (stereo not given) | inactive |
| CC(=O)/C=C/c1ccco1 | inactive |
| C[C@H](CCC(=O)O)[C@H]1CC[C@H]2[C@@H]3[C@H](O)C[C@@H]4C[C@H](O)CC[C@]4(C)[C@H]3C[C@H](O)[C@]12C | inactive |

What follows are molecules tested against Cytochrome P450 1A2 (Homo sapiens) (UniProt P05177) (assay: Cytochrome P450 Family 1 Subfamily A Member 2 (CYP1A2) small molecule antagonists: luciferase reporter qHTS assay (AID 1671199; also: nearly all actives have a fitted effect of over 50% in size)). Conditions: P450-Glo CYP1A2 enzyme, luciferin luminescence, 1 h; series mostly up to 115 µM.
Cytochrome P450 1A2 (Homo sapiens), sequence (P05177 whole entry, looked up): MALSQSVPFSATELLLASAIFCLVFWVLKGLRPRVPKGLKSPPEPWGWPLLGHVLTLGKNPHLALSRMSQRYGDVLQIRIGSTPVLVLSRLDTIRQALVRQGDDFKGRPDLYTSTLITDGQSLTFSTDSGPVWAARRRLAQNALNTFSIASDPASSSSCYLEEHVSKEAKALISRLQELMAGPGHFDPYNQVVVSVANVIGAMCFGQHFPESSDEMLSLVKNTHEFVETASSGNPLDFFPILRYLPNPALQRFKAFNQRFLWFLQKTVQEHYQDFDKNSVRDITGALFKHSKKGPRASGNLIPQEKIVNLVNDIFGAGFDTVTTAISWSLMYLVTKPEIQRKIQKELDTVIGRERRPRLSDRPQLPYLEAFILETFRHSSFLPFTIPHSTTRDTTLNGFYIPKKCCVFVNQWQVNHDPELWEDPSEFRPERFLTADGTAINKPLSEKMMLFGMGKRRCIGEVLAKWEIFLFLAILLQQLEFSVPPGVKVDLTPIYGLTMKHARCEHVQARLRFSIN
Outline: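 Compounds were incubated with CYP1A2 and a luminogenic proluciferin substrate for 10 min at room temperature before the reaction was started with NADPH regeneration solution. After 1 h, detection reagent was added and light output, proportional to CYP activity, was recorded.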

| SMILES | Potency |
| --- | --- |
| CNC(=O)NC | inactive |
| Nc1ccnc(=O)[nH]1 | inactive |
| CCN(CCO)c1cccc(C)c1 | 28.3 µM (active) |
| CCCCC(C)C(=O)O (stereo not given) | 39.9 µM (active) |
| C[N+](C)(C)CC(O)CCl (stereo not given) | inactive |
| Cc1ccccc1OCC1CO1 (stereo not given) | inactive |
| CCCCC(CC)COC(=O)c1ccccc1 (stereo not given) | 28.3 µM (active) |
| CCCOC(=O)CCCCC(=O)OCCC | 22.4 µM (active) |
| CN(C)CCOCCN(C)CCO | inactive |
| Cc1cccc(C(=O)O)c1[N+](=O)[O-] | 63.4 µM (active) |
| CCCC(C)CC (stereo not given) | 35 µM (active) |
| O=C(O)c1c(Cl)ccc(Cl)c1Cl | inactive |
| CCOC(=O)OCC/C(SC(=O)OCC)=C(\C)N(C=O)Cc1cnc(C)nc1N | inactive |
| O=P(O)(O)OCC(O)CO (stereo not given) | inactive |
| C[C@H](CCC(=O)O)[C@H]1CC[C@H]2[C@@H]3[C@H](O)C[C@@H]4C[C@H](O)CC[C@]4(C)[C@H]3C[C@H](O)[C@]12C | inactive |

Each molecule was assayed against Voltage-gated inwardly rectifying potassium channel KCNH2 (Homo sapiens) (UniProt Q12809) (assay: Human Ether-a-go-go-Related Gene (hERG) channel small molecule antagonists: fluorescence cell-based qHTS assay (AID 1671200; also: nearly all actives have a fitted effect of over 50% in size)). Conditions: hERG-U2OS cells, FluxOR thallium flux fluorescence; series mostly up to 76.8 µM.
Voltage-gated inwardly rectifying potassium channel KCNH2 (Homo sapiens), sequence (Q12809 whole entry, looked up): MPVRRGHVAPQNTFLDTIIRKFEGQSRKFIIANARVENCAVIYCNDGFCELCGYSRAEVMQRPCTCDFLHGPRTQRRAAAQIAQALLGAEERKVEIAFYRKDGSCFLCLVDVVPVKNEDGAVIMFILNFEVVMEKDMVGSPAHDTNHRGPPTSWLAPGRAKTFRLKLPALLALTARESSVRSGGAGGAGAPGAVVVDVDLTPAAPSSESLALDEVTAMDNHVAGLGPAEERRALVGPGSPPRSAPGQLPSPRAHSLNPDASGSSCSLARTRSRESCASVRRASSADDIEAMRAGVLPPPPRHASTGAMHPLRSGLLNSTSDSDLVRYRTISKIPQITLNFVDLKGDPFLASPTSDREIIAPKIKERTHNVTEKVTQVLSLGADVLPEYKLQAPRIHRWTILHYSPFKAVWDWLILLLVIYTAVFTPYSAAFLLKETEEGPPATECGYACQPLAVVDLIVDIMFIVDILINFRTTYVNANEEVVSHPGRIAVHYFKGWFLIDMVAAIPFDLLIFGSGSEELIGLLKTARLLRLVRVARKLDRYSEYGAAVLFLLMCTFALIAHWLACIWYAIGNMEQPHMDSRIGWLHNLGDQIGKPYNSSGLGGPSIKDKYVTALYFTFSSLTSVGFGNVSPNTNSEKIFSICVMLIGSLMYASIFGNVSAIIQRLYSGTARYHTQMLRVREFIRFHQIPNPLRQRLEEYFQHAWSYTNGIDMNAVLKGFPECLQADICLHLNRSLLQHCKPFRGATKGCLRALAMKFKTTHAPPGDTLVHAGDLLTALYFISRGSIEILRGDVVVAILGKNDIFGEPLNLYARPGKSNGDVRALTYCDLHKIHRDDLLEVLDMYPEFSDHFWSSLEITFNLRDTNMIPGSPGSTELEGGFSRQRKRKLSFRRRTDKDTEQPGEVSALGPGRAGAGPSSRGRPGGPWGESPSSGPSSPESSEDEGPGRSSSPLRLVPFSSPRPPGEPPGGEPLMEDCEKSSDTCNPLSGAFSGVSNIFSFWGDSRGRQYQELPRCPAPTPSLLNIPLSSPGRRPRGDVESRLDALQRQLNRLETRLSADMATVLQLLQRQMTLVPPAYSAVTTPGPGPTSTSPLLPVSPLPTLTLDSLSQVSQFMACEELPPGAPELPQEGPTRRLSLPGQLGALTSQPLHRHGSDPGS
Outline: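 Thallium flux as potassium surrogate: FluxOR II dye loaded 1 h at room temperature into hERG-expressing U2OS cells, then stimulus buffer added after 10 min. Kinetic 480 nm excitation/540 nm emission read, 2 min.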

| SMILES | Potency |
| --- | --- |
| CC(C)(c1ccc(Oc2ccc3c(c2)C(=O)OC3=O)cc1)c1ccc(Oc2ccc3c(c2)C(=O)OC3=O)cc1 | inactive |
| CNC(=O)NC | inactive |
| Nc1ccnc(=O)[nH]1 | inactive |
| Cc1ccccc1C | inactive |
| CC(C)c1ccccc1O | inactive |
| CCN(CCO)c1cccc(C)c1 | inactive |
| CCCCC[Si](OCC)(OCC)OCC | inactive |
| C=CC(C)(O)CC/C=C(\C)CC (stereo not given) | inactive |
| CCCCC(C)C(=O)O (stereo not given) | inactive |
| C[N+](C)(C)CC(O)CCl (stereo not given) | inactive |
| CC(C)CCCC(C)CC=O (stereo not given) | inactive |
| Cc1ccccc1OCC1CO1 (stereo not given) | inactive |
| CC(C)C(=O)c1ccccc1 | inactive |
| COCCOCCOCCOC | inactive |
| CCC(=O)c1ccc(O)cc1 | inactive |
| CCCCC(CC)COC(=O)c1ccccc1 (stereo not given) | inactive |

| SMILES | Potency |
| --- | --- |
| CCCOC(=O)CCCCC(=O)OCCC | inactive |
| CN(C)CCOCCN(C)CCO | inactive |
| CNC(=O)C(c1ccccc1)c1ccccc1 | inactive |
| Cc1cccc(C(=O)O)c1[N+](=O)[O-] | inactive |
| CCCC(C)CC (stereo not given) | inactive |
| C=C[C@@H](C)CCC=C(C)C | inactive |
| O=S(=O)(O)CCO | inactive |
| O=C(O)c1c(Cl)ccc(Cl)c1Cl | inactive |
| CCOC(=O)OCC/C(SC(=O)OCC)=C(\C)N(C=O)Cc1cnc(C)nc1N | inactive |
| C=C(C)C(=O)OC1CC(C)CC(C)(C)C1 (stereo not given) | inactive |
| CCC1COC(=O)O1 (stereo not given) | inactive |
| Cc1nc2n(c(=O)c1CCN1CCC(C(=O)c3ccc(F)cc3)CC1)CCS2 | 9.52 µM (active) |
| CCC(O)C(C)(C)C (stereo not given) | inactive |
| O=P(O)(O)OCC(O)CO (stereo not given) | inactive |
| CCC(C)N (stereo not given) | inactive |
| C[C@H](CCC(=O)O)[C@H]1CC[C@H]2[C@@H]3[C@H](O)C[C@@H]4C[C@H](O)CC[C@]4(C)[C@H]3C[C@H](O)[C@]12C | inactive |
